Here are results for 1 compound from PubChem BioAssay AID540325 (National Center for Advancing Translational Sciences (NCATS), 2011).

Some of the results follow. Activity calls are given as the source filed them.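 Rule for the calls: active = inhibition at 10 µM of 30% or more; inconclusive = no clear call, values can overlap the other calls; inactive = inhibition at 10 µM under 30%.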

The target in this assay is DNA polymerase beta (Homo sapiens) (UniProt P06746). Put plainly: Inhibitors of DNA Polymerase Beta: Hit Validation in Radiolabeled Extension Assay. The conditions noted are these: radiolabeled primer extension gel assay, phosphorimager; at 10 µM; active compounds read high. The source says: The base excision repair system in human cells is a target for therapeutic modulation of the response to irradiation treatment and DNA-damaging drugs. A key enzyme in this system is the bi-functional DNA polymerase known as DNA polymerase Beta (Pol Beta). […] Using an integrated approach involving discovery of small molecule probes for Pol Beta via HTS and medchem optimization in collaboration with the NIH Chemical Genomics Center, validation by crystallography and kinetics along with cell-based validation experiments, we will test the hypothesis that base excision repair can be strategically modulated in human cells by targeting Pol Beta. Thus, we anticipate the Pol Beta-specific probes emerging from this research will serve as starting points in the development of clinical agents for use in downregulation of DNA base excision repair during therapeutic interventions against cancer. This assay is an orthogonal follow-up assay that looks at radiolabeled primer extension and was carried out by the assay provider. NIH Chemical Genomics Center [NCGC] NIH Molecular Libraries Probe Centers Network [MLPCN] […]
A primer oligonucleotide is 5'-32P end-labeled using T4 polynucleotide kinase and 32P-[ATP]. […] Percent extension of substrate to product is measured using standard, quantitative phosphoimager analysis.
On to `O=C(Nc1ccc(S(=O)(=O)Nc2nccs2)cc1)c1cc(-c2ccncc2)nc2ccccc12`, for which the inhibition is 96.4% (active).

A word on the inhibition: it is the change of the read-out against control, counted positive when it falls.
